# Measured values taken from PubChem BioAssay (NCI).
# About 83,000 compounds went through this panel and 20% of them were active in at least one assay; those are over-represented in the sample as a whole.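 The endpoint reported here, percent growth, reads 100 for growth as untreated, 0 for no net growth and -100 for all cells dead.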 Active and inactive are the calls of the source. How the source made its calls: active means growth percent below 10; inactive means the rest.
# Test system: NCI-H522 lung
# Assay: NCI-60 one-dose screen, 48 h (100 = growth as untreated, 0 = no growth, -100 = all killed)
# Details: 10 µM unless noted
row,SMILES,growth
1,O=C(Nc1ccc(N2CCNCC2)cc1)c1[nH]ncc1Nc1cc(Oc2ccccc2)ncn1,8.05% (active)
2,CS(=O)(=O)Nc1ccc(C(=O)NC(C(=O)NO)c2ccc(-c3cccc(F)c3)cc2)cc1 (configuration not stated),30% (inactive)
3,CC[C@]1(O)C[C@@H]2CN(CCc3c([nH]c4ccccc34)[C@@](C(=O)OC)(c3cc4c(cc3OC)N(C)[C@H]3[C@@](O)(C(=O)OC)[C@H](OC(C)=O)[C@]5(CC)C=CCN6CC[C@]43[C@@H]65)C2)C1,4.5% (active)
4,O=C(CN1C(=O)/C(=C\c2ccc(Cl)cc2)SC1=S)Nc1ncc(Cc2ccc(Cl)cc2)s1,89.5% (inactive)
5,CCCCC(O)(c1ccc(Cl)cc1)C(CN1CCOCC1)c1ccc(Cl)cc1 (configuration not stated),19.8% (inactive)
6,O=C(Nc1ccc(C23CC4CC(CC(c5ccccc5)(C4)C2)C3)cc1)c1cccs1,59.9% (inactive)
7,O=C(COc1cc(O)c2c(=O)cc(-c3ccccc3)oc2c1)Nc1ccccc1,81.5% (inactive)
8,COc1cc(C(=O)Nc2ccc(-c3nc4ccccc4[nH]3)cc2)cc(OC)c1OC,25% (inactive)
9,COC(=O)[C@@H]1CCCN1C(=O)[C@H]1CCCN1C(=O)[C@@H](Cc1c[nH]c2ccccc12)NC(=S)Nc1cc(C(F)(F)F)cc(C(F)(F)F)c1,69.8% (inactive)
10,O=C(CCc1nnc2sc(-c3ccc(Cl)cc3Cl)nn12)c1nc2ncccc2[nH]1,-47.9% (active)
11,O=Cc1cc2ccccc2nc1Nc1nccs1,83.1% (inactive)
12,O=C(CCc1nnc2sc(Cc3ccccc3Cl)nn12)c1nc2ncccc2[nH]1,81.5% (inactive)
13,NS(=O)(=O)c1ccc(CCN=C=S)cc1,-69.8% (active)
14,CCOc1cc(Cl)c(C(C)NC(=O)c2cccc(OC)c2)cc1OCC (configuration not stated),-76.1% (active)
15,CN1CCN(Cc2ccc(C(=O)Nc3cncc(C#Cc4cnc5cccnn45)c3)cc2C(F)(F)F)CC1,40.2% (inactive)
16,COc1ccc2c(c1)C=C1CSCC3=Cc4cc(OC)ccc4OC13O2,15.1% (inactive)
17,CN1CCN(Cc2ccc(NC(=O)c3cncc(C#Cc4nc(N)nc5[nH]ncc45)c3)cc2C(F)(F)F)CC1,-37.1% (active)
18,COc1cc(C(=O)O/N=C(\N)Cc2cccc3ccccc23)cc(OC)c1OC,-10.9% (active)
19,Nc1nc(-c2cnccn2)nn1-c1nc2ccccc2s1,88.4% (inactive)
20,COC(=O)C1=C(C)NC(C)=C(C(=O)OC)C(N2C(=O)CCC2=O)C1 (configuration not stated),7.93% (active)
21,COc1ccc(Br)c(/C=C2\SC(=Nc3ccc(O)cc3)NC2=O)c1,77.2% (inactive)
22,COc1ccc(Cn2c(Br)c3c(c2Br)-c2nc(NC(=O)c4ccc(OC)cc4)sc2CC3)cc1,72% (inactive)
23,Nc1ncnc(N)c1NC(=O)c1ccc(OCc2ccccc2)cc1,91.3% (inactive)
24,CCOc1ccc(-c2nonc2NC(=O)c2cccc(C)c2)cc1OCC,84% (inactive)

# Test system: A549/ATCC NSCLC
# Assay: as above
# Details: 10 µM unless noted
row,SMILES,growth
1,c1ccc2c(c1)oc1cc3sccc3nc12,102% (inactive)
2,CC1=C(C(=O)OCC2CCN(C(=O)OC(C)(C)C)CC2)[C@H](c2cccc(C#N)c2)C2=C(CC(C)(C)CC2=O)N1,46.1% (inactive)
3,O=C(c1nc2ccccc2[nH]1)C1C(c2ccc([N+](=O)[O-])cc2)C2CC3CCCCC3N2[C@@]12C(=O)Nc1cc(Cl)ccc12 (some centres not stated),18.5% (inactive)
4,Nc1ccn(C2O[C@H](CO)[C@@H](O)[C@H]2O)c(=O)n1 (some centres not stated),46.6% (inactive)
5,Nc1ccc(-n2c(=O)oc3ccc(Cl)cc3c2=O)c(Cl)c1,6.26% (active)
6,CC1=C(C(=O)OCC2CCN(C(=O)OC(C)(C)C)CC2)[C@@H](c2cccc(C#N)c2)C2=C(CC(C)(C)CC2=O)N1,35.5% (inactive)
7,N#Cc1c(N)nc2c(c1N)C(c1ccc(F)cc1)c1ccc(N)cc1O2 (configuration not stated),101% (inactive)
8,COc1ccc(Cn2c(Br)c3c(c2-c2cc(OC)c(OC)c(OC)c2)CCc2sc(NC(=O)c4ccc(OC)cc4)nc2-3)cc1,94.2% (inactive)
9,O=c1cc(NC2CCN(CCCc3ccccc3)CC2)c2cc(Cl)ccc2o1,0.692% (active)
10,Brc1ccc(Oc2ccc(Nc3ncnc4onc(-c5ccccc5)c34)cc2)cc1,95.5% (inactive)
11,NNC(=O)CNC(=O)Nc1n[nH]c(=S)s1,105% (inactive)
12,COc1ccc(Cn2c(Br)c3c(c2-c2cc(OC)c(OC)c(OC)c2)CCc2sc(NC(C)=O)nc2-3)cc1,52.8% (inactive)
13,COc1ccc(/C=C2\NC(=O)NC2=O)cc1O,99.1% (inactive)
14,Cc1cc2c(c(C)c1Cl)C(=O)/C(=C/c1ccco1)O2,103% (inactive)
15,O=C(Nc1ccc(N2CCNCC2)cc1)c1[nH]ncc1Nc1cc(Oc2ccccc2)ncn1,-49.8% (active)
16,CS(=O)(=O)Nc1ccc(C(=O)NC(C(=O)NO)c2ccc(-c3cccc(F)c3)cc2)cc1 (configuration not stated),103% (inactive)
17,CC[C@]1(O)C[C@@H]2CN(CCc3c([nH]c4ccccc34)[C@@](C(=O)OC)(c3cc4c(cc3OC)N(C)[C@H]3[C@@](O)(C(=O)OC)[C@H](OC(C)=O)[C@]5(CC)C=CCN6CC[C@]43[C@@H]65)C2)C1,17.8% (inactive)
18,O=C(CN1C(=O)/C(=C\c2ccc(Cl)cc2)SC1=S)Nc1ncc(Cc2ccc(Cl)cc2)s1,108% (inactive)
19,CCCCC(O)(c1ccc(Cl)cc1)C(CN1CCOCC1)c1ccc(Cl)cc1 (configuration not stated),29.6% (inactive)

row,SMILES,growth
1,O=C(Nc1ccc(C23CC4CC(CC(c5ccccc5)(C4)C2)C3)cc1)c1cccs1,72.9% (inactive)
2,O=C(COc1cc(O)c2c(=O)cc(-c3ccccc3)oc2c1)Nc1ccccc1,84.6% (inactive)
3,COc1cc(C(=O)Nc2ccc(-c3nc4ccccc4[nH]3)cc2)cc(OC)c1OC,45.8% (inactive)
4,COC(=O)[C@@H]1CCCN1C(=O)[C@H]1CCCN1C(=O)[C@@H](Cc1c[nH]c2ccccc12)NC(=S)Nc1cc(C(F)(F)F)cc(C(F)(F)F)c1,28.4% (inactive)
5,O=C(CCc1nnc2sc(-c3ccc(Cl)cc3Cl)nn12)c1nc2ncccc2[nH]1,4.78% (active)
6,O=Cc1cc2ccccc2nc1Nc1nccs1,96.9% (inactive)
7,O=C(CCc1nnc2sc(Cc3ccccc3Cl)nn12)c1nc2ncccc2[nH]1,104% (inactive)
8,NS(=O)(=O)c1ccc(CCN=C=S)cc1,71.5% (inactive)
9,CCOc1cc(Cl)c(C(C)NC(=O)c2cccc(OC)c2)cc1OCC (configuration not stated),17.3% (inactive)
10,CN1CCN(Cc2ccc(C(=O)Nc3cncc(C#Cc4cnc5cccnn45)c3)cc2C(F)(F)F)CC1,58.5% (inactive)
11,COc1ccc2c(c1)C=C1CSCC3=Cc4cc(OC)ccc4OC13O2,23.6% (inactive)
12,CN1CCN(Cc2ccc(NC(=O)c3cncc(C#Cc4nc(N)nc5[nH]ncc45)c3)cc2C(F)(F)F)CC1,103% (inactive)
13,COc1cc(C(=O)O/N=C(\N)Cc2cccc3ccccc23)cc(OC)c1OC,12.2% (inactive)
14,Nc1nc(-c2cnccn2)nn1-c1nc2ccccc2s1,92.7% (inactive)
15,COC(=O)C1=C(C)NC(C)=C(C(=O)OC)C(N2C(=O)CCC2=O)C1 (configuration not stated),77.6% (inactive)
16,COc1ccc(Br)c(/C=C2\SC(=Nc3ccc(O)cc3)NC2=O)c1,87.2% (inactive)
17,COc1ccc(Cn2c(Br)c3c(c2Br)-c2nc(NC(=O)c4ccc(OC)cc4)sc2CC3)cc1,79.7% (inactive)
18,Nc1ncnc(N)c1NC(=O)c1ccc(OCc2ccccc2)cc1,103% (inactive)
19,CCOc1ccc(-c2nonc2NC(=O)c2cccc(C)c2)cc1OCC,65.4% (inactive)
